The values below come from PubChem BioAssay (NCATS).

Records with an inconclusive call do not appear. Entries that show only a call come without a potency. More than one record can exist for a structure, and the calls need not agree. Calls of active or inactive are those of the source. Calls come from the whole dose curve; as a rule, active = well fitted curve in the direction sought with a large enough effect; inconclusive = small, poorly fitted or top-dose-only effect, or another doubt; inactive = no such curve, though single readings can be large; an effect the other way counts as inactive or inconclusive.

Assay [1] is described as follows: qHTS to identify inhibitors of the type 1 interferon - major histocompatibility complex class I in skeletal muscle: primary screen against the NCATS Pharmaceutical Collection (AID 1347407).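 Note: luminescence of HiBiT knocked into endogenous HLA-B as interferon-induced MHC class I level.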 A digest of the protocol:
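Compounds […] were added to CRISPR-engineered HLA-B-HiBiT C25cl48 human myoblasts with 4.0 ng/ml IFN-beta. After 24 hrs at 37 C, cells were lysed and HiBiT luminescence measured.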

Assay [2] deals with Protein phosphatase 1D (Homo sapiens) (UniProt O15297). The assay can be described thus: RapidFire Mass Spectrometry qHTS Assay for Modulators of WT P53-Induced Phosphatase 1 (WIP1) (AID 1347424).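 Note: amount of dephosphorylated VEPPL-S-QETFS peptide product formed by WIP1; series mostly up to about 63 µM.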 A digest of the protocol:
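RapidFire mass spectrometry measured dephosphorylated peptide after 5 min room-temperature reaction of 2 uM VEPPL-pS-QETFS with 10 nM WIP1 (50 mM Tris-HCl pH 7.5, 30 mM MgCl2, 0.1 mM EGTA, BSA), following 1 hr compound preincubation; 1 uM isotope-labelled product standard.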
On the technique in general: Quantitative high-throughput screening tests each substance at several concentrations.

For assay [3] the target is unchanged. The assay can be described thus: Rhodamine-PBP qHTS Assay for Modulators of WT P53-Induced Phosphatase 1 (WIP1) (AID 1347425). A digest of the protocol:
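Steps: enzyme with Rh-PBP sensor and compounds, room-temperature incubation of 1 hr, baseline read, addition of VEPPL-pS-QETFS (10 uM final), kinetic fluorescence reads at 525/598 nm. Activity equals final minus baseline signal.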

Assay [4] in a line: Primary qHTS for inhibitors of La Crosse Virus (LACV) - induced cell death in SH-SY5Y cells (AID 1508616).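 Note: top concentration of the series differs between compounds; higher means more rescue of cells from virus-induced death.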 The essentials:
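Screening measures cell viability in LACV-infected SH-SY5Y cultures. Compound was added before virus (0.01 MOI), and ATP was detected by luminescence 6 days later.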

Assay [5] is described as follows: qHTS for inhibitors of adenylyl cyclases using a fission yeast platform: a pilot screen against the NCATS LOPAC library (AID 1347410). The essentials:
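GFP from fbp1-GFP reporter, read by Acumen laser cytometry, indicates AC inhibition in fission yeast expressing AC9, GNAS and PDE4D2. Cells grown 18 h in the dark at 30C with compounds, final up to 57 uM.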

Assay [6] is described as follows: qHTS to identify inhibitors of the type 1 interferon - major histocompatibility complex class I in skeletal muscle: primary screen against the NCATS Mechanism Interrogation Plate v5.0 (MIPE) Libary (AID 1347411). Note: nearly all actives have a fitted effect of over 65% in size. The essentials:
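IFN-beta-driven (4 ng/ml) HLA-B-HiBit expression in CRISPR-tagged C25cl48 myoblasts; compounds 11-pt, 1:3, max 46 uM, 24 hr exposure; lytic NanoLuc complementation luminescence.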

The nature of assay [7]: Validation qHTS assay for inhibitors of Activation Induced Cytidine Deaminase (AID): UDG Counterscreen signal (AID 1347427). The essentials:
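Fluorescence at 560 nm excitation, 665 nm emission reports UDG signal after 250 mM NaOH (2x) addition and 30 min. Enzymes (AID 1 uM, UDG 2 U/mL, at 4/3x) preincubated 10 min with compound, then 4 h with 4x 250 nM DJC20/DJC23 substrate at room temperature.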

Assay [8] concerns the target Single-stranded DNA cytosine deaminase (Homo sapiens) (UniProt Q9GZX7). The assay can be described thus: Validation qHTS assay for inhibitors of Activation Induced Cytidine Deaminase (AID): AID signal (AID 1347429). The essentials: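 Compounds (up to 114 uM final) are tested against AID plus UDG using DJC20/DJC23 FRET substrate. Reactions incubate 4 hr at room temperature, receive NaOH for 30 min, and are read at Ex 540/Em 590 nm.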

Assay [9] concerns the target Calcium and integrin-binding protein 1 (Homo sapiens) (UniProt Q99828). Kind of assay: Confirmatory qHTS for Identification of Calcium Integrin Binding Protein 1 (CIB1) Competitor (AID 1508617). Note: nearly all actives have a fitted effect of over 65% in size. Note: potency is the fitted concentration of half-maximal effect. A digest of the protocol:
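Binding competition between test compounds and fluorescent alphaIIb peptide for 1 uM CIB1-GST is monitored by FP at 480/540 nm. Final compound range is up to 114 uM; unlabeled peptide serves as reference competitor.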

Single-stranded DNA cytosine deaminase (Homo sapiens), sequence (Q9GZX7 whole entry, looked up): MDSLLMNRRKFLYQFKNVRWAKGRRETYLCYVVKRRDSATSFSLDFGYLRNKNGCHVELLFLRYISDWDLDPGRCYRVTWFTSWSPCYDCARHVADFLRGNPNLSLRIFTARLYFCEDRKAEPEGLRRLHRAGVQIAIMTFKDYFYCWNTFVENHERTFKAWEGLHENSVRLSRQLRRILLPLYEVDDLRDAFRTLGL
Protein phosphatase 1D (Homo sapiens), sequence (O15297 whole entry, looked up): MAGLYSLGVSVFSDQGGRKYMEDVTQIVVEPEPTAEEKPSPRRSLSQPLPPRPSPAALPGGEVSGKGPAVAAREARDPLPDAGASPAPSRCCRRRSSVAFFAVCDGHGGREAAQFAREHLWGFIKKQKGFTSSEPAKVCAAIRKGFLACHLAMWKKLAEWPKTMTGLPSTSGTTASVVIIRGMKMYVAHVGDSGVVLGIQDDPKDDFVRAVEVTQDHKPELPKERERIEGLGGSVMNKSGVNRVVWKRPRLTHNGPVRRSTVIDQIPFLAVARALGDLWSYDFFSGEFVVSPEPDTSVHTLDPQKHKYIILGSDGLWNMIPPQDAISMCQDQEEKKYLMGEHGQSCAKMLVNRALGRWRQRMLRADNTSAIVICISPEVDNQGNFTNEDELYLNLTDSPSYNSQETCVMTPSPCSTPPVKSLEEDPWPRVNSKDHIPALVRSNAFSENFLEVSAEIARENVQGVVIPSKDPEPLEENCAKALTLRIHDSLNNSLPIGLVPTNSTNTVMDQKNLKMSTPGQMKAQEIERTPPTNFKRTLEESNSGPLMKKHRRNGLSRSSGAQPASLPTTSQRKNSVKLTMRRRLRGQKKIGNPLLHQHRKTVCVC
Calcium and integrin-binding protein 1 (Homo sapiens), sequence (Q99828 whole entry, looked up): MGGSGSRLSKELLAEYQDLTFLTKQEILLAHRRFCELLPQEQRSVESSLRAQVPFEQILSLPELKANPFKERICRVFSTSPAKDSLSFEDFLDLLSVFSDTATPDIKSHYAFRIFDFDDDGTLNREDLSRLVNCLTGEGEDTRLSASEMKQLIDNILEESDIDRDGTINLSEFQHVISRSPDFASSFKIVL

As for `COCCCOc1ccnc(CS(=O)c2nc3ccccc3[nH]2)c1C` (centres undefined), the Potency entry in assay [1], in [2] and in assay [4] was “inactive” throughout. Also, the compound was classed as inactive in assay [3].
With `Oc1ccc(-c2nc(-c3ccc(F)cc3)c(-c3ccncc3)[nH]2)cc1`, the outcome in [5] and in assay [8] was inactive. In addition, the Potency entry in assay [6], in assay [7] and in assay [4] was “inactive” in each case.
With `O=C(OC1C[C@H]2CC[C@@H](C1)[N+]21CCCC1)C(O)(c1ccccc1)c1ccccc1` (some centres undefined), the Potency result in assay [1], in [2] and in assay [4] was “inactive” each time. The outcome in [3] was inactive.
As for `CCCCCCCCOc1ccccc1C(=O)Nc1ccc(C(=O)OCC[N+](C)(CC)CC)cc1`, the Potency entry in assay [1], in assay [2] and in assay [4] was “inactive” in each case. For the same compound, the call in assay [3] was inactive.
As for `CC1=C(C(=O)O)N2C(=O)[C@@H](NC(=O)[C@H](N)C3=CCC=CC3)[C@H]2SC1`, the Potency entry in [1], in assay [2] and in [4] was “inactive” each time. In addition, the call in assay [3] was inactive.
As to `O=c1cc(N2CCOCC2)oc2c(-c3ccccc3)cccc12`, the call in assay [5] and in assay [8] was inactive. The Potency entry in assay [6] and in assay [7] was “inactive” in each case.
Consider `CCN(CC)CCOc1ccc(Nc2ncc3cc(-c4c(Cl)cccc4Cl)c(=O)n(C)c3n2)cc1`, for which the result in assay [5] was inactive.
For `Nc1nc(OCc2ccccc2)c2[nH]cnc2n1`, the compound was classed as inactive in assay [5] and in [8]. Besides, the Potency entry in [6], in [7] and in [4] was “inactive” each time.
Turning to `Cc1cccc(-c2[nH]ncc2-c2ccc3ncccc3n2)n1`, in assay [5], the call was inactive. Besides, in [6], the Potency result was “inactive”.
For `CC(=O)N1CCN(c2ccc(OC[C@H]3CO[C@](Cn4ccnc4)(c4ccc(Cl)cc4Cl)O3)cc2)CC1`, the compound was called inactive in assay [5] and in [8]. The Potency entry in [6], in [7] and in assay [4] was “inactive” each time.
Regarding `O=C1CCc2ccc(OCCCCN3CCN(c4cccc(Cl)c4Cl)CC3)cc2N1`, the Potency result in [1], in [2] and in assay [4] was “inactive” each time. Also, the compound was classed as inactive in assay [3].
Turning to `CCOC(=O)C1=C(O)C(=O)N(Cc2ccccc2)C1`, in [5], the outcome was inactive. Moreover, the Potency entry in assay [6] was “inactive”.
In the case of `Cc1nccn1CC1CCc2c(c3ccccc3n2C)C1=O` (centres undefined), the Potency entry in assay [1], in assay [2] and in [4] was “inactive” throughout. In addition, the call in assay [3] was inactive.
Regarding `CC(C)c1nc(CN(C)C(=O)N[C@H](C(=O)N[C@@H](Cc2ccccc2)C[C@H](O)[C@H](Cc2ccccc2)NC(=O)OCc2cncs2)C(C)C)cs1`, the Potency result in [1], in [2] and in assay [4] was “inactive” in each case. In addition, in assay [3], the outcome was inactive.
For `C[C@@H](c1ncncc1F)[C@](O)(Cn1cncn1)c1ccc(F)cc1F`, in assay [5], the result was inactive. Besides, the Potency result in assay [6] was “inactive”.
On to `CN(C)[C@@H](CCOc1cccc2ccccc12)c1ccccc1`, for which the Potency result in assay [1], in assay [2] and in assay [4] was “inactive” in each case. Further, the compound was classed as inactive in [3].
As for `CCN(CC)C(=S)SSC(=S)N(CC)CC`, the Potency in assay [9] was 14.1 µM (active) and inactive.
